Entries with a potency or affinity are not part of this list. The source made the active and inactive calls.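 How the source made its calls: active means signal-lowering compounds whose fitted half-maximal concentration is at or below twice the top tested dose in every run; inconclusive means runs disagree, flat 30 to 70% inhibition, or poor curve fit; inactive means the rest.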
molecular target: Protein S100-A4 (Homo sapiens) (UniProt P26447); assay: S100A4-myosin IIA binding inhibitor potency, dose response, biochemical, fluorescence polarization, cherry-picked hits (AID 687001); conditions: FP, S100A4/TAMRA-myosin IIA peptide binding; series mostly up to 11 µM
Sequence (P26447 whole entry, looked up): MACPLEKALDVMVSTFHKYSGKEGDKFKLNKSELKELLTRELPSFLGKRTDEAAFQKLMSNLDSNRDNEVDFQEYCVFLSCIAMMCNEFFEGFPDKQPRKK

Question: How did the outcome turn out when `O=C(Nc1ccc(C(F)(F)F)cc1)N[C@H]1C=C[C@@H](CC(=O)N2CCCCC2)O[C@@H]1CO` was run?
Answer: inactive

Question: With `CCCCCCCCNC(CO)(CO)CO` as the compound, how does the outcome read?
Answer: inactive

Question: For `COc1ccc(CN(C)C(=O)Cc2ccc(S(=O)(=O)N3CCOCC3)s2)cc1OC`, which outcome is on record?
Answer: inactive

Question: Which outcome does the source give for `Nc1cccc2c(=O)[nH][nH]c(=O)c12` here?
Answer: inactive

Question: With `CC(C)CN1CCC(=O)N([C@H](COc2ccccc2)c2ccccc2)CC1` as the compound, how does the outcome read?
Answer: inactive

Question: With `CCNC(=O)[C@H]1N[C@H]2c3ccc(-c4cccc(C(=O)N(C)C)c4)c(=O)n3C[C@H]2[C@@H]1CO` as the compound, how does the outcome read?
Answer: inactive

Question: How did the outcome turn out when `N/C(=N\OC(=O)CCn1cccc(C(F)(F)F)c1=O)c1ccc(OC(F)(F)F)cc1` was run?
Answer: inactive

Question: With `COc1cc(S(=O)(=O)Nc2ccc(C)cc2)ccc1N=Cc1c(C)c(C#N)c(=O)n(C)c1O` as the compound, how does the outcome read?
Answer: inactive

Question: How did the outcome turn out when `COc1ccc(C(CNC(=O)C(=O)Nc2ccc3c(c2)OCCO3)N2CCN(C)CC2)cc1` (centres undefined) was run?
Answer: inactive

Question: Which outcome does the source give for `CN1c2ccc(-c3ccccc3)cc2[C@@H]2[C@@H](CCN2C(=O)c2cccc(F)c2)[C@@H]1CO` here?
Answer: inactive

Question: Which outcome does the source give for `COc1ccc2c3c([nH]c2c1)[C@H](CO)N(S(C)(=O)=O)CC31CN(CC2CCOCC2)C1` here?
Answer: inactive

Question: Which outcome does the source give for `Cn1cnc(S(=O)(=O)N2C[C@H](O)COC[C@@H]3O[C@H](CC(=O)NC4CCCC4)CC[C@H]32)c1` here?
Answer: inactive

Question: Which outcome does the source give for `Cc1ccccc1S(=O)(=O)NCC[C@H]1CC[C@H](NC(=O)C2CCC2)[C@H](CO)O1` here?
Answer: inactive

Question: How did the outcome turn out when `Cn1c(=O)[nH]c(=O)c2c1nc(SCC(=O)O)n2CCOc1ccccc1` was run?
Answer: inactive

Question: How did the outcome turn out when `C[C@H](CO)N1C[C@H](C)[C@@H](CN(C)Cc2cccc(F)c2)Oc2ncc(C#C[C@@H](C)O)cc2C1=O` was run?
Answer: inactive

Question: `C[C@@H]1CN([C@@H](C)CO)C(=O)c2cccc(NC(=O)C3CC3)c2O[C@@H]1CN(C)S(C)(=O)=O` was tested. Which outcome did it give?
Answer: inactive

Question: For `COc1ccc(/C=C2/CCCc3ccccc3C2=O)cc1`, which outcome is on record?
Answer: inactive

Question: With `NC(=O)c1nsc(C(=O)N(c2ccccc2F)C(C(=O)NCc2ccccc2)c2ccc(O)cc2)c1N` (centres undefined) as the compound, how does the outcome read?
Answer: inactive

Question: With `CN1c2ccc(-c3cccc(F)c3)cc2[C@H]2[C@H](CCN2C(=O)c2ccccc2F)[C@H]1CO` as the compound, how does the outcome read?
Answer: inactive

Question: Which outcome does the source give for `CO[C@H]1CC[C@H]2CCOc3c(C#N)cccc3C(=O)N(C)C[C@H](c3ccccc3)CC(=O)N(C)C[C@H]1O2` here?
Answer: inactive

Question: `CSC[C@H]1CN(Cc2cccnc2)C(=O)[C@@H]1CC(=O)Nc1ccc(Br)cc1` was tested. Which outcome did it give?
Answer: inactive

Question: With `CN(CC(=O)Nc1cccc(F)c1)C(=O)c1cccc(S(=O)(=O)N2CCN(Cc3ccccc3)CC2)c1` as the compound, how does the outcome read?
Answer: inactive

Question: With `CC(=O)Nc1ccc(Nc2nnc(-c3ccc(C)c(S(N)(=O)=O)c3)c3ccccc23)cc1` as the compound, how does the outcome read?
Answer: inactive

Question: How did the outcome turn out when `CCOC(=O)C1=C(C)N(C)C(=O)NC1c1cccc2ccccc12` (centres undefined) was run?
Answer: inactive

Question: With `CN(C)CCCNC(=O)C[C@@H]1CC[C@H]2[C@@H](COC[C@@H](O)CN2Cc2ccc(Cl)c(Cl)c2)O1` as the compound, how does the outcome read?
Answer: inactive

Question: With `CC(=O)N1[C@H](C(=O)N[C@H](C)c2ccccc2)[C@@H](CO)[C@@H]2Cn3c(cccc3=O)[C@@H]21` as the compound, how does the outcome read?
Answer: inactive

Question: With `CNS(=O)(=O)c1ccc2c(c1)[nH]c(=S)n2C` as the compound, how does the outcome read?
Answer: inactive

Question: Which outcome does the source give for `COc1cccc(NC(=O)N(C)C[C@@H]2OCc3ccccc3-c3c(n(C)c4ccccc34)C(=O)N([C@@H](C)CO)C[C@@H]2C)c1` here?
Answer: inactive

Question: Which outcome does the source give for `CSc1cccc(NC(=O)C2CCN(S(=O)(=O)c3ccc4c(c3)NC(=O)CO4)CC2)c1` here?
Answer: inactive

Question: `Nc1c(C(=O)Nc2ccc3c(c2)OCCO3)nnn1Cc1ccc(F)cc1` was tested. Which outcome did it give?
Answer: inactive

Question: `CCCN(CCC)Cc1cc(=O)oc2cc(C)c(C)cc12` was tested. Which outcome did it give?
Answer: inactive

Question: For `COCCN(C(=O)COC(=O)COc1ccc2ccccc2c1)c1c(N)n(Cc2ccccc2)c(=O)[nH]c1=O`, which outcome is on record?
Answer: inactive

Question: For `CCC(=O)N[C@@H]1CC[C@H](CCNC(=O)Nc2ccc(C(F)(F)F)cc2)O[C@H]1CO`, which outcome is on record?
Answer: inactive

Question: `COc1ccc(CNC(=O)c2cc(S(=O)(=O)N3CCCCC3)ccc2Cl)cc1OC` was tested. Which outcome did it give?
Answer: inactive

Question: For `C[C@H](CO)N1C[C@H](C)[C@H](CN(C)CC2CC2)OCc2ccccc2-c2c(n(C)c3ccccc23)C1=O`, which outcome is on record?
Answer: inactive

Question: With `Cc1ccc(C(=O)C2=C(O)C(=O)N(Cc3cccnc3)C2c2cccc([N+](=O)[O-])c2)o1` (centres undefined) as the compound, how does the outcome read?
Answer: inactive

Question: For `COC(=O)c1cccc(NC(=O)c2ccc3c(c2)C(=O)N(Cc2cccnc2)C3=O)c1`, which outcome is on record?
Answer: inactive

Question: `N#C[C@@H]1[C@H](c2ccccc2C2=CCCCC2)[C@@H](CO)N1S(=O)(=O)c1cccc(F)c1` was tested. Which outcome did it give?
Answer: inactive

Question: With `O=C(CCC1CCN(C(=O)c2ccco2)CC1)NCc1ccc(F)cc1` as the compound, how does the outcome read?
Answer: inactive

Source: PubChem BioAssay AID687001 (Broad Institute, 2013)
